Screening results from PubChem.
Shown are actives, neighbours in structure and some others; about 3.1% of the full set was active somewhere.
Vif-A3F inh – Vif-A3F binding inhibition. HeLa A3F-eYFP + Vif (tagged APOBEC3F with the HIV-1 protein that degrades it), YFP fluorescence increase. Potency, µM (series often up to 46.1 µM), for inactives: at the highest dose activity, negative = active. hit rate 0.2% among 390,000. AID 602313; note: potency is the fitted concentration of half-maximal effect; % of control where 0% means no effect; nearly all actives have a fitted effect of over 65% in size
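HeLa cells stably expressing Vif plus C-terminally eYFP-tagged A3F were seeded, incubated overnight at 37 deg C, dosed with compound, incubated overnight again at 37 deg C. Yellow fluorescence (Ex 488/Em 500-530) reported blocked Vif-mediated A3F-eYFP degradation.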
TSHR antagonist – antagonists of human thyroid stimulating hormone receptor; TSHR-expressing cells, TSH-stimulated cAMP HTRF, 2 h; stronger effect = lower value; activity change, negative = inhibition, % at 11.5 µM; hit rate 0.2% among 330,000;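 active = activity change below a set negative limit, meaning inhibition stronger than a set level, cut at about -70% in these data; inconclusive = activity change between two set negative limits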; note: % is set by controls: 0 for no effect and ±100 for the full control effect
Target sequence (P16473 whole entry, looked up): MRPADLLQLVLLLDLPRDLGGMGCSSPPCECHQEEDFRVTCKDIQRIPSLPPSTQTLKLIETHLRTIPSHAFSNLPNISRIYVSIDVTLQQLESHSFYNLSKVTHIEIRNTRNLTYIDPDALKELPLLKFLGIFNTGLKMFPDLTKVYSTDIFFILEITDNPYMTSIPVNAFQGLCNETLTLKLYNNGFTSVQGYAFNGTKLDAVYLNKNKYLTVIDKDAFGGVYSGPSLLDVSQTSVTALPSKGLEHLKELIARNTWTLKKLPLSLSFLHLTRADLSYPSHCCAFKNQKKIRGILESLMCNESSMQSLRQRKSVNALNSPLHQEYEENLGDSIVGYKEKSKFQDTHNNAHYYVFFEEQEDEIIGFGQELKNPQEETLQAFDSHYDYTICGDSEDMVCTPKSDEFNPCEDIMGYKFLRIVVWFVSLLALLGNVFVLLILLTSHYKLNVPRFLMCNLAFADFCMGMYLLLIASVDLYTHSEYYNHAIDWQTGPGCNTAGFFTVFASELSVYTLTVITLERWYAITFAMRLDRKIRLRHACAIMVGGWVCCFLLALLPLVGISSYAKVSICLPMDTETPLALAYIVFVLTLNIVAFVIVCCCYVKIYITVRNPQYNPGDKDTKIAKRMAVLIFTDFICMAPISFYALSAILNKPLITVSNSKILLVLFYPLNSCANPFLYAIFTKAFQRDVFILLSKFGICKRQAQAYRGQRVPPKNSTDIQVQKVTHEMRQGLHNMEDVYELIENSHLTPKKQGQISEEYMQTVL
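TSHR-expressing cells, 200/well, pre-treated with compound, then stimulated with EC80 TSH (4nM final) for 2 hours at 37 deg C. cAMP measured by competitive HTRF: anti-cAMP cryptate antibody in lysis buffer plus cAMP-d2, read after 30 minutes at room temperature.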
Vif-APOBEC3G blk – blocks the Vif interaction with human APOBEC3G | Q9HC16 | HeLa A3G-eYFP + Vif (tagged APOBEC3G with the HIV-1 protein that degrades it), YFP fluorescence, overnight | Potency, µM (titrated, usually from 46.1 µM), for inactives: top-dose activity, negative = active, most hits filed as inhibitors | hit rate 0.076% among 410,000; note: potency is the fitted concentration of half-maximal effect; % is set by controls: 0 for no effect and ±100 for the full control effect; nearly all actives have a fitted effect of over 60% in size
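HeLa cells stably expressing Vif and C-terminally eYFP-tagged A3G, seeded overnight at 37 deg C, then exposed to compound by pintool overnight at 37 deg C. Rise in yellow fluorescence (Ex 488/Em 500-530, Acumen) marks blocked Vif-driven A3G degradation.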
VDR inh – inhibitors of human vitamin D receptor | hit rate 0.93% among 400,000 | VDR-SRC2-3 peptide fluorescence polarization, 2 h | P11473 | Potency, µM, for the others: max response, negative = inhibition, usual class: inhibitors | AID 504847; note: potency is the fitted concentration of half-maximal effect; % is set by controls: 0 for no effect and ±100 for the full control effect
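After 23 nl compound addition and a short centrifugation, plates sat for 2 hours at ambient temperature; polarization of fluorescence then indicated loss of VDR binding to peptide SRC2-3.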
PLK1 PBD block – inhibitors of human PLK1 polo-box domain binding; Plk1 PBD binding of FITC phosphopeptide, fluorescence polarization; Potency, µM, for inactives: max response, negative = inhibition, hits mostly inhibitors; hit rate 2.8% among 360,000; AID 720504; note: potency is the fitted concentration of half-maximal effect; series mostly up to about 57 µM; % is set by controls: 0 for no effect and ±100 for the full control effect; nearly all actives have a fitted effect of over 65% in size
* marks the source's active call; other numbers are inactive results; ? = inconclusive; . = no result given; ! = a repeat was not active. Unless noted, calls come from the whole dose curve; as a rule, active = well fitted curve in the direction sought with a large enough effect; inconclusive = small, poorly fitted or top-dose-only effect, or another doubt; inactive = no such curve, though single readings can be large; an effect the other way counts as inactive or inconclusive.

SMILES	Vif-A3F inh	TSHR antagonist	Vif-APOBEC3G blk	VDR inh	PLK1 PBD block
Cc1ccc(-c2cc(C(=O)Nc3ccc(S(=O)(=O)Nc4nccs4)cc3)c3ccccc3n2)c(C)c1	7%	-6	-19%	-23%	5.3µM*
Cc1cc(C(=O)Nc2nc(C)c(C(=O)N(C)C)s2)ccc1[N+](=O)[O-]	2%	12	-7%	-10%	3%
CSc1nc(-c2ccccc2)c(C#N)c(=O)[nH]1	-9%	1	0%	-24%	27µM*
O=C(Nc1ccccc1)c1sc2cc(C(F)(F)F)cnc2c1-c1cccs1	4%	0	-5%	?	3µM*
NNC(=O)c1oc2nc(-c3cccs3)cc(-c3ccco3)c2c1N	.	-12	.	.	.
O=C(O)COc1ccccc1/C=N/NC(=O)CSc1nnc(SCc2ccc(Cl)cc2)s1	6%	5	2%	-20%	-15%
COC(=O)c1ccc(C(=O)OC)c(NC(=O)c2c(-c3ccccc3)noc2C)c1	-1%	.	?	4%	.
COc1cc(-c2noc(C)c2-c2ccc3[nH]ccc3c2)cc(OC)c1OC	-1%	-12	14µM*!	?	-9%
CC(=O)Nc1ccc(S(=O)(=O)N2CCN(C(=O)Cc3ccccc3)CC2)cc1	.	16	1%	?	27µM*
Nc1nc(NCCc2ccccc2)c2[nH]cnc2n1	.	.	0%	1%	.
Cc1ccc(NC(=O)Nc2cccc(Cl)c2)c(C(=O)O)c1	-14%	8	-4%	?	19µM*
O=C(NCCCn1ccnc1)/C(=C\c1ccc(Br)cc1)NC(=O)c1ccccc1	0%	4	7%	?	11µM*
CCOC(=O)c1cn2ccc(C)cc2n1	-2%	0	10%	-15%	27µM*
COC(=O)Cn1c(SCc2ccccc2)nc2ccccc21	0%	-3	-5%	-9%	27µM*
O=C(NCCCCN1CCOCC1)c1cc2ccccc2o1	.	.	.	0%	.
COc1cc(OC)c(NC(=O)NCc2cccn2Cc2ccccc2)cc1Cl	1%	.	2%	14%	.
O=C(O)/C=C/c1ccccc1	.	.	.	10%	.
Cc1ccccc1Cn1c(=O)n(CCCCC(=O)NCCc2ccccc2)c(=O)c2ccccc21	-8%	.	2%	10%	.
COc1cccc(-c2cnc(NCc3ccccc3Cl)n2C)c1	-20%	.	?	3%	.
Clc1ccccc1-c1nnc2sc(CCc3ccccc3)nn12	3%	0	-4%	50µM*	7.5µM*
CC1(C(=O)O)Sc2[nH]c(=O)sc2C2c3ccccc3OC(=O)C21 (stereo not given)	-4%	12	-3%	10%	-26%
O=c1oc2ccccc2cc1-c1nc2ccccc2o1	-21%	-7	-20%	3%	-3%
O=C(Nc1ccccc1F)c1nc(SCc2ccccc2F)ncc1Cl	0%	.	-1%	14%	.
C/C(=N/NC(=O)c1cc2ccccc2cc1O)C1C(=O)c2ccccc2C1=O	0%	-43	2%	-25%	9.5µM*
COC(=O)COc1ccc(-c2nccc(-c3ccc(Br)cc3)n2)cc1	-15%	-4	-9%	28µM*	9.5µM*
SMILES	Vif-A3F inh	TSHR antagonist	Vif-APOBEC3G blk	VDR inh	PLK1 PBD block
Cc1ccc(N(CC(=O)NCc2ccc3c(c2)OCO3)C(=O)CCC(=O)Nc2ccccn2)cc1	-2%	-5	0%	-9%	-11%
CCOC(=O)c1c(NC(=O)c2cc(-c3ccc(OC)c(OC)c3)on2)sc(C)c1C	-8%	.	0%	-8%	.
O=C(NCCc1csc(-c2cccc(F)c2)n1)C(=O)Nc1cc(F)ccc1F	-4%	.	1%	11%	.
NS(=O)(=O)c1ccc(CNC(=O)/C=C/c2ccccc2)cc1	-11%	4	-1%	-2%	27µM*
O=C(/C=C/c1ccccc1Cl)c1ccc(O)cc1	-13%	-5	-27%	?	-3%
CC(=O)c1ccc(NC(=O)c2cnn3c2NC(=C2CC2)C=C3C(F)F)cc1	.	.	3%	.	.
CCc1ccccc1Nc1cc(C(=O)NCCCN(C)C2CCCCC2)c2ccccc2n1	-24%	.	0%	-4%	.
N#C/C(=C\C=C\c1ccccc1)C(=O)NCc1cccnc1	-1%	-10	-1%	?	24µM*
O=C(O)C1Sc2[nH]c(=O)sc2C2c3ccc(O)cc3OC(=O)C12 (stereo not given)	12%	-8	-2%	0%	30µM*
CC1(N2CCOCC2)CC2(O)C(=[N+]1[O-])CCc1c2no[n+]1[O-] (stereo not given)	6%	-3	-7%	-4%	6µM*
COc1ccc2nc3ccccc3nc2c1NC(=O)c1ccc(Br)cc1	6.3µM*	5	?	9%	-5%
O=C1CC(c2ccccc2)CC(=O)C1CS(=O)(=O)c1ccccc1 (stereo not given)	-16%	-8	-4%	32µM*	-25%
CCN(CC)c1ccc(S(=O)(=O)N2CCOCC2)cc1NC(=O)CSC(=S)N1CCCC1	-2%	-9	2%	-30%	13µM*
COC(=O)/C(=C\c1ccc([N+](=O)[O-])o1)NC(=O)c1ccccc1	-14%	-7	-23%	-1%	-4%
CCSc1n[nH]c2nc3c(c(=O)n12)C1(CCCC1)Cc1ccccc1-3	-12%	-19	0%	-2%	21µM*
CCN(C(=O)Cn1cnc2c1c(=O)n(C)c(=O)n2C)c1ccccc1C	0%	.	0%	-1%	.
COc1cc(OC)c2c(O)c3c(c(-c4c5c(c(O)c6c(OC)cc(OC)cc46)CO[C@@H](C)[C@H]5O)c2c1)[C@H](O)[C@H](C)OC3	3%	-8	-5%	3%	21µM*
CC(=O)OCCCNc1cc(Sc2ccc(Cl)cc2)c2nonc2c1[N+](=O)[O-]	-14%	30	0%	10µM*	1.2µM*
Cc1noc(C)c1COC(=O)CCCNC(=O)c1ccc(Cl)cc1	-1%	6	-4%	13%	-7%
O=C1c2ccc(-c3ccc(F)cc3OCc3ccccc3)cc2S(=O)(=O)c2cccc(C(=O)N3CCN(c4ncc(Br)cn4)CC3)c21	0%	16	-3%	4%	-22%
COc1cc(/C=C(\C#N)C(=O)Nc2ccccc2C(=O)O)cc(Cl)c1OC	14%	11	1%	?	21µM*
Nc1nc(Cl)nc2ccc(Br)cc12	-8%	3	1%	-17%	17µM*
CC1CCCC/C1=N\NC(=S)Nc1cccnc1 (stereo not given)	-7%	3	10%	5%	-16%
CCOC(=O)c1c(S(=O)(=O)N2CCCC(C(=O)Nc3ccc(OCC)cc3)C2)c(C)n(C)c1C (stereo not given)	-9%	.	-1%	11%	.
COc1ccc(C(=O)Nc2ccc3c(c2)CCCN3S(=O)(=O)c2ccc(C)cc2)c(OC)c1	5%	.	-3%	9%	.
CCC(=O)Nc1cccc(-c2nnc(SCC(=O)NCc3ccco3)n2C)c1	0%	-2	2%	-19%	-7%
CCOC(=O)c1ccc(NC(=O)CSc2nc(-c3ccc(OC)cc3)cc(C(F)(F)F)c2C#N)cc1	25µM*	.	?	-8%	.
O=C(O)c1[nH]c2ccccc2c1C(c1ccccc1)c1c(C(=O)O)[nH]c2ccccc12	1%	25	2%	?	27µM*
